A short description of test [1]: small molecules captured by biotinylated probe aFSTL3 – biochemical, small-molecule microarray, fluorescence 635/667, stem cell growth factor project, primary screen (AID 1064).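 Note: measures binding of the biotinylated anti-FSTL3 antibody to printed compounds.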 To be noted: higher = more signal.
The nature of test [2]: binders from COS7 lysate, DM2A8 probe, primary screen, torsin A project, cell lysate, small-molecule microarray, fluorescence 635/667 (AID 1065). The settings on record: higher = more signal, COS7 lysate expressing mutant human TOR1A.
Test [3] is described as follows: small molecules captured by biotinylated probe aFGF2 – biochemical, small-molecule microarray, fluorescence 635/667, stem cell growth factor project, primary screen (AID 1067).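 Note: measures binding of biotinylated aFGF2 protein to printed compounds on slides; z-score merges feature fluorescence and signal-to-noise across triplicate slides.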 To be noted: higher = more signal.
A short description of test [4]: small molecules captured by biotinylated probe aFGF10 – biochemical, small-molecule microarray, fluorescence 635/667, stem cell growth factor project, primary screen (AID 1071).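 Note: score merges 667 nm spot intensity and signal to noise from triplicate slides.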 The settings on record: higher = more signal.
Test [5] deals with Neurogenic locus notch homolog protein 2 (Homo sapiens) (UniProt Q04721). Briefly: small molecules binding Notch2 protein – biochemical, small-molecule microarray, 635 nm fluorescence, stem cell growth factors, primary screen (AID 1073). To be noted: higher = more signal.
The target of test [6] is Pro-neuregulin-1, membrane-bound isoform (Homo sapiens) (UniProt Q02297). Briefly: small molecules binding neuregulin-1 protein – biochemical, small-molecule microarray, fluorescence 635/667, psychiatric disease protein project, primary screen (AID 1075).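 Note: score combines 667 nm spot fluorescence with signal to noise.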 The settings on record: NRG1 binding, 635 nm fluorescence, higher = more signal.
Pro-neuregulin-1, membrane-bound isoform (Homo sapiens), sequence (Q02297 whole entry, looked up, the tested form may be a part, canonical isoform): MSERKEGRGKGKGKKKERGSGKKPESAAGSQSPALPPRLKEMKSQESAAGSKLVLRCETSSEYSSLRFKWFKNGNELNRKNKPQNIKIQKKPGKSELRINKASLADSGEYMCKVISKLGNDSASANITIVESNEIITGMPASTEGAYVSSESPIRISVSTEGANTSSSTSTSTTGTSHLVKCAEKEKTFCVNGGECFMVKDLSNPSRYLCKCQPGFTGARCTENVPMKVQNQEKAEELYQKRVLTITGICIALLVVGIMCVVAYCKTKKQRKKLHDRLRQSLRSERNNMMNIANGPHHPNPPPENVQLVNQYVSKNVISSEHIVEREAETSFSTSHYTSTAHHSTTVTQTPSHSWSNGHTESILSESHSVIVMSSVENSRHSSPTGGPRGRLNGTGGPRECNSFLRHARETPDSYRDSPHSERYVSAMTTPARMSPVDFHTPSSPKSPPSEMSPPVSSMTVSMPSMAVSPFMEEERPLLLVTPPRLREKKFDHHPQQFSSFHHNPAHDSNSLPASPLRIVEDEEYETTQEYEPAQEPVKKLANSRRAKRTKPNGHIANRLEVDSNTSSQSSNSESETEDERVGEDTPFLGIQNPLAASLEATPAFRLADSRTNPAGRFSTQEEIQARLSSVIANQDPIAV
For test [7], the system named is Neuregulin-1 EGF-like domain. Briefly: small molecules binding NRG1 EGF domain – biochemical, small-molecule microarray, 635 nm fluorescence, primary screen (AID 1081).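 Note: binding of the protein to compounds printed on small-molecule microarray slides.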 The settings on record: higher = more signal.
The nature of test [8]: FRG1 expression reporter modulators in myotubes – cell-based, C2C12 myotubes, firefly/Renilla luciferase, luminescence, FRG1 inhibition for FSHD, primary screen (AID 1084). The settings on record: FRG1 promoter luciferase, higher = more signal, called active from +8 up or from −8 down.
The nature of test [9]: small molecules captured by biotinylated probe aFST – biochemical, small-molecule microarray, fluorescence 635/667, stem cell growth factor project, primary screen (AID 1086).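 Note: score merges 667 nm fluorescence with signal-to-noise of each printed compound spot.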 To be noted: higher = more signal.
Test [10] is described as follows: binders of probe aHhip on microarray, primary screen, stem cell growth factor project, biochemical, small-molecule microarray, fluorescence 635/667 (AID 1087).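 Note: score merges spot fluorescence at 667nm with spot signal to noise ratio.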 The settings on record: higher = more signal.
The test system of test [11] is PRMT1 (protein arginine N-methyltransferase 1). In words: small molecules binding arginine methyltransferase PRMT1 – biochemical, small-molecule microarray, 635 nm fluorescence, primary screen (AID 1088).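 Note: binding of Prmt1 protein to compounds spotted on small-molecule microarray slides.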 The settings on record: higher = more signal.
Test [12] is described as follows: growth effects on S. cerevisiae YJM789 – YJM789 clinical isolate, OD600, 24 h, basal, primary screen (AID 1089).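 Note: growth of clinical yeast isolate S. cerevisiae YJM 789 seeded 1000 cells per well; test concentration not given here.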 To be noted: higher = more signal, called active from +8 up or from −8 down.
Test [13] in a line: S. pombe growth modifiers, basal conditions – strain 972, OD600, 24 h, no modulator, primary screen (AID 1090).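 Note: basal condition with compound alone and no growth modifier present; test concentration not given here.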 To be noted: S. pombe 972 growth, higher = more signal, called active from +8 up or from −8 down.
Test [14] in a line: budding yeast growth modifiers under rapamycin – strain BY4716, OD600, 96 h, primary screen (AID 1091). Note: test concentration not given here. The settings on record: S. cerevisiae BY4716 + rapamycin, higher = more signal, called active from +8 up or from −8 down.
For test [15], the target named is Torsin-1A-interacting protein 2 (Homo sapiens) (UniProt Q8NFQ8). Briefly: small molecules binding lysate-expressed LULL1 – cell lysate, human LULL1 lysate, 635/667 nm fluorescence, primary screen (AID 1092).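 Note: probe is lysate of COS7 cells overexpressing human LULL1; score merges per-feature 667 nm fluorescence with signal-to-noise.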 To be noted: small-molecule microarray, hLULL1 lysate binding, 635 nm fluorescence; higher = more signal.
Torsin-1A-interacting protein 2 (Homo sapiens), sequence (Q8NFQ8 whole entry, looked up): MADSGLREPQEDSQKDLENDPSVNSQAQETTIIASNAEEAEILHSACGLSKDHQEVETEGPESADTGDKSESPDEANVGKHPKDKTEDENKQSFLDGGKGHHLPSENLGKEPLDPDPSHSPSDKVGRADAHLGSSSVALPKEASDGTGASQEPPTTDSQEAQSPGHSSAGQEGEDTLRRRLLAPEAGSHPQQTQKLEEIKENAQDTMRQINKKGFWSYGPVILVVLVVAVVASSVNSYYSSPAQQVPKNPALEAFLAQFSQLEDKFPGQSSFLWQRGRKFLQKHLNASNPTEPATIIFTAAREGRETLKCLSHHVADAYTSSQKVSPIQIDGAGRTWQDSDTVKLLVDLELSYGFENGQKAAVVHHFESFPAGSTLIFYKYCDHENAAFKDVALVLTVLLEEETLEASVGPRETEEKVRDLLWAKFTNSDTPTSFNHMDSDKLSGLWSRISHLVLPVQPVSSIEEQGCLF
A short description of test [16]: optical density change of DRC41 E. coli – strain DRC41, OD650, 24 h, E. coli filamentation project, primary screen (AID 1093).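 Note: MC1000 strain lacking acrAB efflux and sulA so SOS filamentation is blocked; test concentration not given here.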 The settings on record: E. coli DRC41 growth, higher = more signal, called active from +8 up or from −8 down.
Test [17] can be described thus: probe aLefty2 binding to arrayed compounds – biochemical, biotinylated probe, 635/667 nm fluorescence, primary screen (AID 1094).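 Note: score merges spot fluorescence near 667 nm with spot signal-to-noise ratio.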 The settings on record: small-molecule microarray, higher = more signal.
For test [18], the system named is Noggin (protein binding on small-molecule microarray). Briefly: small molecules binding Noggin protein – biochemical, 635/667 nm fluorescence, primary screen (AID 1095).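 Note: score merges 667 nm feature fluorescence with signal to noise over triplicate slides.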 To be noted: 635 nm fluorescence, higher = more signal.
The target of test [19] is Neurogenic locus notch homolog protein 3 (Homo sapiens) (UniProt Q9UM47). In words: small molecules binding NOTCH3 protein – biochemical, 635/667 nm fluorescence, primary screen (AID 1096). To be noted: small-molecule microarray, 635 nm fluorescence, higher = more signal.
Neurogenic locus notch homolog protein 3 (Homo sapiens), sequence (Q9UM47 whole entry, looked up): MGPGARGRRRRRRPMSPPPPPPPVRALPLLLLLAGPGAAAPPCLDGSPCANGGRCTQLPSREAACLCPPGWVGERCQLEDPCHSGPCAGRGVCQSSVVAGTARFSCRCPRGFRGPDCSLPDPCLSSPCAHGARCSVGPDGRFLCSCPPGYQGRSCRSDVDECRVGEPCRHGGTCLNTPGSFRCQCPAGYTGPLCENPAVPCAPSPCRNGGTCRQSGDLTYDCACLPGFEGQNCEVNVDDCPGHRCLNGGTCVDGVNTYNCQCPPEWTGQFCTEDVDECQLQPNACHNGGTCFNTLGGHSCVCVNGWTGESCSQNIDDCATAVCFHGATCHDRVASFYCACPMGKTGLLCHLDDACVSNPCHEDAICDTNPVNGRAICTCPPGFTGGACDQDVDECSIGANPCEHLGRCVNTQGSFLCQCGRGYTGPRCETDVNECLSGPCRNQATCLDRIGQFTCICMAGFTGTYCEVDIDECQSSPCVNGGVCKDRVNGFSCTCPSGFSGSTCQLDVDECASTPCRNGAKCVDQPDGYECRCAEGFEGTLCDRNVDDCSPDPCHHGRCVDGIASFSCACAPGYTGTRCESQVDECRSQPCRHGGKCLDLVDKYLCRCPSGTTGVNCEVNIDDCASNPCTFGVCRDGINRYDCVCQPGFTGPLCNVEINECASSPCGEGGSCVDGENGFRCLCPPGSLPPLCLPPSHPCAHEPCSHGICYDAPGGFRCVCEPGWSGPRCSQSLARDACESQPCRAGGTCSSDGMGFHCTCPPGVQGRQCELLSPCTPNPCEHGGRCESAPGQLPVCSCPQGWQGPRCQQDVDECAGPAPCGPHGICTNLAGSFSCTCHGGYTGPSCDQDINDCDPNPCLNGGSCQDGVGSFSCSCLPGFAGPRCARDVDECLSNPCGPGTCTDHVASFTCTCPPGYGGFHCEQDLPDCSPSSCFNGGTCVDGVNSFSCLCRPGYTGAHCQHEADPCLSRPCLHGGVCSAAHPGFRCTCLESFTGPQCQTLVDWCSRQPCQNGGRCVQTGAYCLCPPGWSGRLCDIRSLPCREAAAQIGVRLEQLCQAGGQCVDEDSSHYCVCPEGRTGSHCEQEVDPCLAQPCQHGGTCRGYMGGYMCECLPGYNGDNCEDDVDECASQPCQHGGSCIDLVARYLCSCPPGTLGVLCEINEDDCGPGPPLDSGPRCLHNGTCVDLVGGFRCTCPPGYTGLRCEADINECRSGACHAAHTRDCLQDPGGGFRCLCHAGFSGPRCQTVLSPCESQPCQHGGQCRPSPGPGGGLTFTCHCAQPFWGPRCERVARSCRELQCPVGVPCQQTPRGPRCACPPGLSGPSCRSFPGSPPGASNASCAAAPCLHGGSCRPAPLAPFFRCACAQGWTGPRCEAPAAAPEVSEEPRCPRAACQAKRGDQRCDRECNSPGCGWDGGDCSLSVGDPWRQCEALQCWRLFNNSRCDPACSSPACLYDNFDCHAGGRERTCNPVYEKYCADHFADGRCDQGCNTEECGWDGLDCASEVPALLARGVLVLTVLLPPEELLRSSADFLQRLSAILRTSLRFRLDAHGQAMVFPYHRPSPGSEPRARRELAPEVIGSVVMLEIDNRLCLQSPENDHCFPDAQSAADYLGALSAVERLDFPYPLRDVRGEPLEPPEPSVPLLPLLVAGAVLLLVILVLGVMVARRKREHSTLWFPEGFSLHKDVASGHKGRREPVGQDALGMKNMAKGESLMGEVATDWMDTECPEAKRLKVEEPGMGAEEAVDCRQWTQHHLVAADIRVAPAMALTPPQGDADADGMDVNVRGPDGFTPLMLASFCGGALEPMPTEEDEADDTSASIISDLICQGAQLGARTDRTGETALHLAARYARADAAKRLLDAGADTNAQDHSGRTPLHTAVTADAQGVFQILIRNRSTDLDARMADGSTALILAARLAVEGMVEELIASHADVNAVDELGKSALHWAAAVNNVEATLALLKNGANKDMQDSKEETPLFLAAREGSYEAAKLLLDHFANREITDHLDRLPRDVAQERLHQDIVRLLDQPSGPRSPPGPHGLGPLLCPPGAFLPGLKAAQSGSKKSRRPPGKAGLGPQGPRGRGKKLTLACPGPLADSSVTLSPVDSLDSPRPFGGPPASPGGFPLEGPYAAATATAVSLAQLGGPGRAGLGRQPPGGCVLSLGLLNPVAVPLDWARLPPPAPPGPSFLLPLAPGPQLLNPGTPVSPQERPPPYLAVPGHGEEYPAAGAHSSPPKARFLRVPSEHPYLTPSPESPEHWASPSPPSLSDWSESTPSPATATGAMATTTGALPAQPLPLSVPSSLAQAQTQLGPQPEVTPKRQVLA
Test [20] can be described thus: probe aEGFR binding to arrayed compounds – biochemical, biotinylated probe, 635/667 nm fluorescence, primary screen (AID 1097).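 Note: probe is a biotinylated anti-EGFR antibody binding compounds printed on slides; score combines fluorescence near 667 nm and signal to noise of each spot.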 The settings on record: small-molecule microarray, higher = more signal.

The values below come from PubChem BioAssay.

The source made the active and inactive calls.

As for `O=C1C2C=CC(C(O)c3cccs3)N(Nc3ccccc3)C2C(=O)N1c1ccccc1` (stereo not given), the composite z-score in [1] is 0.629; in test [2] it was -0.0855; in test [3], -0.0459; in test [4], 0.0873; in [5] it was 0.878; in test [6], 0.97. The composite z-score is 0.964 in test [7]; 0.35 in test [9]; -0.0237 in test [10]; -0.435 in test [11]; 3.11 in [15]; -0.0329 in [17]. Further, the composite z-score in test [18] is -0.448; in test [19] it was 0.365; in test [20], -0.0583. The z-score in test [8] was -1.49 (inactive); in [12], 0.521 (inactive); in test [13], -0.175 (inactive); in test [14], 0.231 (inactive); in test [16], 0.0249 (inactive).
With `C=CCC(OC(C)=O)[C@@H]1[C@@H](N(Cc2cc3ccccc3o2)C(=O)Cc2ccc(OC)cc2)c2cc(OCCCO)ccc2N1C(=O)Cc1ccc(OC)cc1` (stereo not given in full), the composite z-score in [1] is -0.186; in test [2], 0.0357; in [3], -0.0459; in [4] it was 0.0855; in [5], -0.144; in test [6], -0.0625. For the same compound, the composite z-score is 0.0781 in [7]; -0.0586 in test [9]; 0.0623 in test [10]; 0.0873 in test [11]; 0.0103 in test [15]; -0.0757 in test [17]. In addition, the composite z-score in test [18] is 0.312; in [19], -0.293; in [20], -0.108. For the same compound, the z-score is -1.19 (inactive) in test [8]; -0.484 (inactive) in test [12]; 0.142 (inactive) in [13]; -0.197 (inactive) in test [14]; -0.847 (inactive) in test [16].
On to `CO[C@H]1O[C@H](CO)[C@@H](OC(=O)Nc2ccc3c(c2)OCO3)[C@@H]2OC(=O)[C@@H](Cc3ccccc3)C/C=C/C[C@H](Cc3ccccc3)C(=O)O[C@@H]12`, for which the composite z-score is -0.276 in test [1]; -0.0172 in test [2]; 0.0631 in test [3]; 0.984 in test [4]; 1.12 in [5]; 0.995 in test [6]. In addition, the composite z-score in [7] was 0.976; in test [9], 0.508; in [10], 0.0373; in test [11], 1.48; in test [15] it was 1.29; in test [17], -0.0562. The composite z-score in [18] was determined as 0.566; in test [19], 0.887; in test [20], 0.0528. Also, the z-score is -0.277 (inactive) in [8]; 1.17 (inactive) in [12]; 0.78 (inactive) in test [13]; 2.27 (inactive) in test [14]; 0.156 (inactive) in test [16].
In the case of `COC(=O)[C@H](Cc1ccc(O)cc1)N1CC2=CCCC=C[C@@H]2[C@H]1[C@H](O)Cc1ccccc1`, the composite z-score was -0.565 in test [1]; -0.214 in test [2]; -0.124 in test [3]; 0.288 in [4]; 0.35 in test [5]; 0.166 in test [6]. Further, the composite z-score in [7] was 0.324; in test [9] it was 0.166; in test [10], -0.132; in test [11], 1.13; in [15] it was 0.616; in test [17], -0.29. Further, the composite z-score in test [18] is 0.191; in test [19] it was -0.0213; in test [20] it was -0.112. The z-score is -0.106 (inactive) in test [8]; -0.662 (inactive) in test [12]; -2.3 (inactive) in test [13]; -1.03 (inactive) in [14]; 0.65 (inactive) in test [16].
Take `O=C(NCCO)C1=C[C@H](Oc2ccccc2I)[C@@H](O)[C@H](NCc2ccc(F)cc2)C1`: the composite z-score in [1] was 0.175; in test [2], 0.917; in [3] it was -0.145; in test [4], 1.38; in test [5] it was -0.627; in test [6], -0.835. The composite z-score in test [7] was -1.68; in test [9], -0.459; in test [10] it was 0.0722; in [11], 0.517; in test [15], -0.992; in [17] it was -0.212. For the same compound, the composite z-score in test [18] was 1.66; in test [19], -0.0545; in test [20] it was -0.202. The z-score in test [8] is -0.766 (inactive); in test [12], 0.0567 (inactive); in [13], -20.5 (active); in test [14], -0.455 (inactive); in test [16], -0.909 (inactive).
